This passage reports activity, Potency and activity change, negative = inhibition results from PubChem BioAssay (NCATS).

For experiment [1], the target named is Catechol O-methyltransferase (Homo sapiens) (UniProt P21964). Nature of the experiment: Confirmatory Screen for Target Class Profiling of Small Molecule Inhibitors of Methyltransferases (AID 1745852; calls by dose curve; also: potency is read from the fitted curve at half-maximal effect; as to activity change, negative = inhibition: % is scaled to controls: 0 for no effect and ±100 for the full control effect). Particulars: MTase-Glo luminescence, SAH detection, recombinant enzyme; measured here: COMT max response; stronger effect = lower value.
Catechol O-methyltransferase (Homo sapiens), sequence (P21964 whole entry, looked up): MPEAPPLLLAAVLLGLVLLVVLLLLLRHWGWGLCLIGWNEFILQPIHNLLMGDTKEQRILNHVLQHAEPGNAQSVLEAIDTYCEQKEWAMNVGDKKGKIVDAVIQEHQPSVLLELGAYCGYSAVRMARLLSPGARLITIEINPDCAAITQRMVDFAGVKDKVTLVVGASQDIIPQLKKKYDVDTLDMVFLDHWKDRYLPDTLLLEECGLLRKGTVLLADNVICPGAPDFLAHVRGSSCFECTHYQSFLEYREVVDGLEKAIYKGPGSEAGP
The target of experiment [2] is Guanidinoacetate N-methyltransferase (Homo sapiens) (UniProt Q14353). The description is as above. Particulars: MTase-Glo luminescence, SAH detection, recombinant enzyme; activity change, negative = inhibition: at 57.3 µM (top of the series) unless noted; series mostly up to 57.3 µM.
For experiment [3], the target named is Nicotinamide N-methyltransferase (Homo sapiens) (UniProt P40261). The experiment is described as above. The note with it: MTase-Glo luminescence, SAH detection, recombinant enzyme; measured here: NNMT max response; stronger effect = lower value.
Nicotinamide N-methyltransferase (Homo sapiens), sequence (P40261 whole entry, looked up): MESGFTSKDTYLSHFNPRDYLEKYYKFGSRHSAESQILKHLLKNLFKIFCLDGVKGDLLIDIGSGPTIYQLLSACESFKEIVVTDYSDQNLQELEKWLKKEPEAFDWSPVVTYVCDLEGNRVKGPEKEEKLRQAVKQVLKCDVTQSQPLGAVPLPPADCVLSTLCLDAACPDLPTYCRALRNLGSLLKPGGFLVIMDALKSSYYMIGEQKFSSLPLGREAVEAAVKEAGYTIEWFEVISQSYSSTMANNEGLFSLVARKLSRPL
For experiment [4], the target named is Phenylethanolamine N-methyltransferase (Homo sapiens) (UniProt P11086). Described as above. The note with it: MTase-Glo luminescence, SAH detection, recombinant enzyme; measured here: PNMT max response; stronger effect = lower value.
Phenylethanolamine N-methyltransferase (Homo sapiens), sequence (P11086 whole entry, looked up): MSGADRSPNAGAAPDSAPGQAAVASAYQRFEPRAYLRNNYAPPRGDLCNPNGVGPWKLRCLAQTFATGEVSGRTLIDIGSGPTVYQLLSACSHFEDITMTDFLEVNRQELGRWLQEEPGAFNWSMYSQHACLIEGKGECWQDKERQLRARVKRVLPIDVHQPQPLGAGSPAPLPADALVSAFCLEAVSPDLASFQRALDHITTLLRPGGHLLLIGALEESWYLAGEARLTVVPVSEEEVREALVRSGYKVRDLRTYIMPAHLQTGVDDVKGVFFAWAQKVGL
The target in experiment [5] is Glutathione peroxidase 1 (Homo sapiens) (UniProt P07203). The experiment is described as follows: Primary qHTS Assay for Inhibitors of Recombinant Selenoprotein Glutathione Peroxidase 1 (GPX1) (AID 1845191). Also: nearly all actives have a fitted effect of over 65% in size. The note with it: recombinant GPX1, GR-coupled NADPH fluorescence, 15 min; series mostly up to 48.8 µM. A digest of the protocol: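 GPX1 10 nM, GR 100 nM, GSH 1 mM, NADPH 0.5 mM, CHP 0.5 mM (final). 30-min cpd preincubation, RT. Ex340/Em450 read t=0, t=15 min.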
Glutathione peroxidase 1 (Homo sapiens), sequence (P07203 whole entry, looked up): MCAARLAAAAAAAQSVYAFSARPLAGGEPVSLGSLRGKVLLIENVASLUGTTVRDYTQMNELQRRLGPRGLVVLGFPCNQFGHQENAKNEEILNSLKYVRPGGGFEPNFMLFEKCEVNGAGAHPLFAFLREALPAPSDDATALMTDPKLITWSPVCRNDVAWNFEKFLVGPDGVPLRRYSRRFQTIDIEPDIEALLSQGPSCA
In general terms: qHTS replaces the single test concentration by a dilution series.

For experiment [6], the target named is Phospholipid hydroperoxide glutathione peroxidase GPX4 (Homo sapiens) (UniProt P36969). The experiment is described as follows: Primary qHTS Assay for Inhibitors of Recombinant Selenoprotein Glutathione Peroxidase 4 (GPX4) (AID 1845192). Also: nearly all actives have a fitted effect of over 65% in size. Also: potency is read from the fitted curve at half-maximal effect. As to activity change, negative = inhibition: % is scaled to controls: 0 for no effect and ±100 for the full control effect. Particulars: recombinant GPX4, GR-coupled NADPH fluorescence, 15 min; series mostly up to 50 µM. A digest of the protocol:
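qHTS, GR-coupled: GPX4 200 nM + cpd 30 min RT → GSH 1 mM, NADPH 0.5 mM, GR 100 nM → CHP 0.5 mM start; fluor 340/450 at t0 and t15 min; no-enzyme wells as control.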

Experiment [7] deals with Luciferin 4-monooxygenase (Photinus pyralis) (UniProt P08659). Nature of the experiment: Primary firefly luciferase (FLuc) qHTS assay for identification of artifact compounds. (AID 1845220). Also: nearly all actives have a fitted effect of over 60% in size.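 As to activity change, negative = inhibition: plate controls were DMSO vehicle for no effect and no enzyme for full effect.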 Particulars: purified firefly luciferase, luminescence, 5 min; series mostly up to 54.1 µM. Put shortly:
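qHTS, 15 min compound preincubation with substrate (10 uM luciferin, 10 uM ATP) at RT, then 10 nM FLuc; 5 min; luminescence; % inhibition vs no-enzyme/DMSO controls, 4-parameter Hill fit.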

Experiment [8] in a line: Primary fluorescence-based thiol-reactive (MSTI) qHTS assay for identification of artifact compounds. (AID 1845221). Also: nearly all actives have a fitted effect of over 65% in size. Also: potency is read from the fitted curve at half-maximal effect. The note with it: MSTI thiol-reactivity probe, 1 h; series mostly up to 53.8 µM. A digest of the protocol: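 MSTI probe at 4 uM final in 2% DMSO/PBS pH 7.4; compounds, 1 h at room temperature in dark. Fluorescence Ex/Em 525/598 nm, normalised to Acetyl-MSTI and MSTI, fitted to 4-parameter Hill.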

The test system of experiment [9] is Nanoluciferase (engineered Oplophorus gracilirostris luciferase). The experiment is described as follows: Primary Nanoluciferase (NLuc) qHTS assay for identification of artifact compounds. (AID 1845222). Also: potency is read from the fitted curve at half-maximal effect. The note with it: NLuc-conditioned medium, Nano-Glo luminescence, 5 min; series mostly up to 54.1 µM. A digest of the protocol: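 Luminescence read-out of secreted NLuc in S16 cell conditioned medium (1:55); compounds tested with 15 min RT preincubation, then Nano-Glo substrate 1:100, 5 min. % inhibition vs no-enzyme and DMSO controls, 4-parameter Hill fit.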

A short description of experiment [10]: Primary redox qHTS assay for identification of artifact compounds. (AID 1845223).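 Also: 0% = DMSO and 100% = reference compound.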 The note with it: Amplex Red/HRP redox cycling with DTT, fluorescence; series mostly up to 53.8 µM. Put shortly:
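Redox-cycling detection via DTT (250 uM final) oxidation coupled to Amplex Red (25 uM)/HRP (250 mU/mL) in HBSS. 15 min preincubation plus 30 min after DTT, room temperature. Ex/Em 525/598 nm; 4-parameter Hill fit against DMSO and 10 uM DA3003.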

“And” between values parts separate entries of the source, which are not always exact repeats. Equal entries are not always repeated. Results filed as inconclusive are left out. Some structures have more than one record in an assay (separate samples or runs), and their calls can disagree. The source made the active and inactive calls. Unless noted, calls follow the shape of the dose curve; as a rule, active = well fitted curve in the direction sought with a large enough effect; inconclusive = small, poorly fitted or top-dose-only effect, or another doubt; inactive = no such curve, though single readings can be large; an effect the other way counts as inactive or inconclusive.

Phospholipid hydroperoxide glutathione peroxidase GPX4 (Homo sapiens), sequence (P36969 whole entry, looked up): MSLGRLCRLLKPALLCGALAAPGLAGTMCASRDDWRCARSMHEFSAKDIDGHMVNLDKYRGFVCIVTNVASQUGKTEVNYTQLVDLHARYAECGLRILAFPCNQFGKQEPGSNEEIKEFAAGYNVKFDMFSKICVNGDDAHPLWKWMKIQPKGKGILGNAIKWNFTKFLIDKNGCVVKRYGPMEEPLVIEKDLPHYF

For the molecule `COc1cc(N2CCC(N)CC2)ccc1Nc1ncc(Cl)c(-c2c[nH]c3ccccc23)n1`, the activity is -32.1% in experiment [1], -35.8% in [3] and -27% in experiment [4]. In addition, the Potency in experiment [2] is 24.1 µM (active); in experiment [8] it was 1.89 µM (active). Besides, the Potency result in experiment [5], in experiment [6], in experiment [7], in experiment [9] and in experiment [10] was “inactive” each time.

On to `C=C1C(=O)OC2C(OC(=O)C=C(C)C)C(C)=C3C(=O)C=C(C)C3C(O)C12` (stereo not drawn), for which the results for the activity in [1], in experiment [3] and in [4] were -65.9%, 2.7% and 4.72%, respectively. The activity change, negative = inhibition in experiment [2] was -0.769%. Besides, the Potency result in experiment [5], in experiment [6], in experiment [7], in experiment [8] and in [10] was “inactive” throughout. In addition, the Potency in [9] was 7.4 µM (active).

Regarding `CS(=O)(=O)Nc1ccc2oc3c(OC(F)F)ccc(C(=O)Nc4c(Cl)cncc4Cl)c3c2c1`, the figures for the activity in experiment [1], in experiment [3] and in experiment [4] were -3.19%, -19.3% and -4.54%, respectively. Besides, the activity change, negative = inhibition in experiment [2] is -1.02%. For the same molecule, the Potency result in [5], in [6], in [7], in experiment [8], in experiment [9] and in experiment [10] was “inactive” each time.

As for `CCc1c(Cl)c(O)c(Cl)c(O)c1C(=O)O[C@H]1[C@H](O)[C@H](OC)[C@H](OC/C2=C\C=C\C[C@H](O)/C(C)=C\[C@H](CC)[C@@H](O[C@@H]3OC(C)(C)[C@@H](OC(=O)C(C)C)[C@H](O)[C@@H]3O)/C(C)=C/C(C)=C/C[C@@H]([C@@H](C)O)OC2=O)O[C@@H]1C`, the activity was -16.7% in [1], -8.66% in experiment [3] and -8.05% in experiment [4]. Besides, the activity change, negative = inhibition in experiment [2] was -5.75% [at 29.8 µM]. Moreover, the Potency result in experiment [5], in experiment [7] and in experiment [9] was “inactive” each time. In [6], the Potency result was “inactive and 5.01 µM (active)”.

On to `O=C([C@@H]1CCCN(c2ccc3[nH]c(C4(n5cc(Cl)cn5)CC4)nc3n2)C1)N1CCCC1`, for which the activity in experiment [1] is -0.433%; in experiment [3], 0.992%; in experiment [4], 0.881%. For the same molecule, the activity change, negative = inhibition in [2] was found to be 0%. The Potency result in experiment [5], in experiment [7], in [8], in experiment [9] and in [10] was “inactive” throughout. Also, in [6], the Potency is 25.5 µM (active).

Regarding `CC(F)(F)CN1CCOc2c(nn(-c3ccccc3Cl)c2-c2ccc(Cl)cc2)C1=O`, the activity in experiment [1] was -4.22%; in experiment [3] it was -32.3%; in [4], -3.99%. For the same molecule, the activity change, negative = inhibition in experiment [2] turned out to be 0.516%. The Potency result in [5], in experiment [6], in experiment [7], in experiment [8] and in experiment [10] was “inactive” in each case.

`CC1(CO)CC(O)[C@]2(C(=O)O)CCC34CC3(C=CC3[C@]5(C)C(CC[C@]34C)C(C)(CO)[C@@H](O)[C@H](O)[C@@H]5O)C2C1` (stereo partly drawn): the activity was -56.5% in [1], -2.18% in experiment [3] and -2.96% in experiment [4]. For the same molecule, the activity change, negative = inhibition in experiment [2] was -5.29% [at 29.8 µM]. Moreover, the Potency entry in experiment [5], in experiment [6], in [7], in experiment [9] and in [10] was “inactive” each time.

For the molecule `C=CC(=O)Nc1ccc(CN2C(=O)N(c3cc(OC)cc(OC)c3)Cc3cnc(Nc4ccc(N5CCN(C)CC5)cc4)nc32)cc1`, the activity in experiment [1] was -18.9%; in experiment [3] it was -1.46%; in experiment [4], -2.5%. Also, the activity change, negative = inhibition in experiment [2] is -0.849%. The Potency result in [5], in experiment [6], in experiment [7], in experiment [9] and in experiment [10] was “inactive” throughout.

Regarding `CN(C)CCCn1cc(C2=C(c3c[nH]c4ccccc34)C(=O)NC2=O)c2ccccc21`, the activity was -45.6% in experiment [1], -41.3% in experiment [3] and -44.4% in [4]. Also, the Potency in experiment [2] is 27.1 µM (active); in [8] it was 0.423 µM (active). Further, the Potency result in experiment [5], in [6], in [7] and in experiment [10] was “inactive” throughout.

Consider `CCn1c2ccccc2c2cc(Nc3ccnc(NCCCN4CCOCC4)n3)ccc21`, for which the activity in [1] is -20%; in experiment [3], -66.6%; in experiment [4], -29.8%. Further, the activity change, negative = inhibition in experiment [2] was -7.76%. The Potency result in experiment [5], in experiment [6], in [7], in experiment [9] and in [10] was “inactive” in each case.
